Test results from ChEMBL document CHEMBL2218924, “A broad activity screen in support of a chemogenomic map for kinase signalling research and drug discovery” (Biochem J, 2013).

How the values were obtained:
[1] = target: Focal adhesion kinase 1 (Homo sapiens) (UniProt Q05397); conditions: at 10 µM
[2] = target: Fibroblast growth factor receptor 1 (Homo sapiens) (UniProt P11362); conditions: at 1 µM
[3] = target: Fibroblast growth factor receptor 1 (Homo sapiens) (UniProt P11362); conditions: at 10 µM
[4] = target: Fibroblast growth factor receptor 2 (Homo sapiens) (UniProt P21802); conditions: at 1 µM
[5] = target: Fibroblast growth factor receptor 2 (Homo sapiens) (UniProt P21802); conditions: at 10 µM
[6] = target: Tyrosine-protein kinase Fes/Fps (Homo sapiens) (UniProt P07332); conditions: at 1 µM
[7] = target: Tyrosine-protein kinase Fes/Fps (Homo sapiens) (UniProt P07332); conditions: at 10 µM
[8] = target: Tyrosine-protein kinase Fgr (Homo sapiens) (UniProt P09769); conditions: at 1 µM
[9] = target: Tyrosine-protein kinase Fgr (Homo sapiens) (UniProt P09769); conditions: at 10 µM
[10] = target: Vascular endothelial growth factor receptor 1 (Homo sapiens) (UniProt P17948); conditions: at 1 µM
[11] = target: Vascular endothelial growth factor receptor 1 (Homo sapiens) (UniProt P17948); conditions: at 10 µM
[12] = target: Receptor-type tyrosine-protein kinase FLT3 (Homo sapiens) (UniProt P36888); conditions: at 1 µM
[13] = target: Receptor-type tyrosine-protein kinase FLT3 (Homo sapiens) (UniProt P36888); conditions: at 10 µM
[14] = target: Vascular endothelial growth factor receptor 3 (Homo sapiens) (UniProt P35916); conditions: at 1 µM
[15] = target: Tyrosine-protein kinase Fer (Homo sapiens) (UniProt P16591); conditions: at 1 µM
[16] = target: Tyrosine-protein kinase Fer (Homo sapiens) (UniProt P16591); conditions: at 10 µM
[17] = target: Fibroblast growth factor receptor 3 (Homo sapiens) (UniProt P22607); conditions: at 1 µM
[18] = target: Fibroblast growth factor receptor 3 (Homo sapiens) (UniProt P22607); conditions: at 10 µM
[19] = target: Fibroblast growth factor receptor 4 (Homo sapiens) (UniProt P22455); conditions: at 10 µM
[20] = target: Fibroblast growth factor receptor 4 (Homo sapiens) (UniProt P22455); conditions: at 1 µM

Chain of Vascular endothelial growth factor receptor 3 (Homo sapiens) (P35916 whole entry): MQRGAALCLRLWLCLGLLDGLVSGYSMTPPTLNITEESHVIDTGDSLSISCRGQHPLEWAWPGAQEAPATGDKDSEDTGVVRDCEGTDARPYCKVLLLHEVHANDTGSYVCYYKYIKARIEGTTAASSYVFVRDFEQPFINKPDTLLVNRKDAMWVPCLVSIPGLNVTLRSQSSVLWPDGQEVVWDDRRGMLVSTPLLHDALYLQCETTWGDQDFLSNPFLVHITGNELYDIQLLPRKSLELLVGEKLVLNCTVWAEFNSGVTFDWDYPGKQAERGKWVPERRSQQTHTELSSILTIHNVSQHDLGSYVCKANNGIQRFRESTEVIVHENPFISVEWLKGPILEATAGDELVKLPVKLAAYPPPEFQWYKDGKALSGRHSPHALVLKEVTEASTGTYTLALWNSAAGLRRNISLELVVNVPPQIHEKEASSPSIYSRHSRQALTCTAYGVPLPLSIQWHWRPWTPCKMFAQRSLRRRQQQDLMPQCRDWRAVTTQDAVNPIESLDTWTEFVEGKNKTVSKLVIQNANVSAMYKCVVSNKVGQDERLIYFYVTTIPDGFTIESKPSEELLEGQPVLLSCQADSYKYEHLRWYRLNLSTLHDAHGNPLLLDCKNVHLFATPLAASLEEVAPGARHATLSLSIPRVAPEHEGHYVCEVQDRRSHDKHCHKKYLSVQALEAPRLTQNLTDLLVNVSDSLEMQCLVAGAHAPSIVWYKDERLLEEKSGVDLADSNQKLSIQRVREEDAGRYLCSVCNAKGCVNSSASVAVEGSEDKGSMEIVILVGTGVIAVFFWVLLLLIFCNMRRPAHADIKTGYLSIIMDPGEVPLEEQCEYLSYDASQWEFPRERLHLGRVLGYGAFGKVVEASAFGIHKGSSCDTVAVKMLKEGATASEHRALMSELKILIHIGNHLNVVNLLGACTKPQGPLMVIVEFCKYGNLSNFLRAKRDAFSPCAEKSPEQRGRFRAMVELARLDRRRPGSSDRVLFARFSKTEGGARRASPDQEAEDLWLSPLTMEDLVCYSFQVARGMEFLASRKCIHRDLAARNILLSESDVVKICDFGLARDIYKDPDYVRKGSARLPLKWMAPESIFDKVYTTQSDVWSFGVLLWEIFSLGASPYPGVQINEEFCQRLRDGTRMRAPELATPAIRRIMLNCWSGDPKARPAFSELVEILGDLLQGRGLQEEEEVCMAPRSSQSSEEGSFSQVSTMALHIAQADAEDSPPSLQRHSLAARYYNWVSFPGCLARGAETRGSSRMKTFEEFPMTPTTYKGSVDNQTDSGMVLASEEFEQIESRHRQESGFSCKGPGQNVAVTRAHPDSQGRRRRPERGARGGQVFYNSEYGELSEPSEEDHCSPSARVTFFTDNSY
Chain of Receptor-type tyrosine-protein kinase FLT3 (Homo sapiens) (P36888 whole entry): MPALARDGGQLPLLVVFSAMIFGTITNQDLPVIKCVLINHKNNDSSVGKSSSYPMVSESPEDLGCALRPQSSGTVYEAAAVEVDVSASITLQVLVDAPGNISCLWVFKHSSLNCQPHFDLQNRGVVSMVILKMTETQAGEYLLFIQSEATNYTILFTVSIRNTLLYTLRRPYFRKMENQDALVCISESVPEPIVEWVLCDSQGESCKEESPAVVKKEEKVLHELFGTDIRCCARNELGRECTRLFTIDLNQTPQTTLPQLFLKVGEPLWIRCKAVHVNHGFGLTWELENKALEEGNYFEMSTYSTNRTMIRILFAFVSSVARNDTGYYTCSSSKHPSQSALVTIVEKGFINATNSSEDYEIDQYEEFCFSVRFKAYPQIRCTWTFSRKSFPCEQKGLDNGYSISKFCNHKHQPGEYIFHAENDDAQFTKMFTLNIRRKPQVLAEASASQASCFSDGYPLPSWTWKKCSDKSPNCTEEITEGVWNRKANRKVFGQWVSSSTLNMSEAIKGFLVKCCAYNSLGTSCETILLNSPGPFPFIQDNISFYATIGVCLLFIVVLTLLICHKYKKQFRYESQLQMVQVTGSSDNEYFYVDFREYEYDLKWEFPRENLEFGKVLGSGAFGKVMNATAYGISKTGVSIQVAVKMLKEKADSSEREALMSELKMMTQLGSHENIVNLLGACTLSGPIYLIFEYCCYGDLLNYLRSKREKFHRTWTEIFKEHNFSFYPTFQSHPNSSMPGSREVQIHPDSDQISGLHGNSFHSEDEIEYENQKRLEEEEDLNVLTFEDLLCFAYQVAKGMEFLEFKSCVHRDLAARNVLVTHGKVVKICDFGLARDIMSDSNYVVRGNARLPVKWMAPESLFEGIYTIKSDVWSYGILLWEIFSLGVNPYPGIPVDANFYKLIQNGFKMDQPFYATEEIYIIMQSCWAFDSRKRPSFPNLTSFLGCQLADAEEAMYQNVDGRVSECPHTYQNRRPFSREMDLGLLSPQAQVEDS
Chain of Fibroblast growth factor receptor 2 (Homo sapiens) (P21802 22-821 limits assumed): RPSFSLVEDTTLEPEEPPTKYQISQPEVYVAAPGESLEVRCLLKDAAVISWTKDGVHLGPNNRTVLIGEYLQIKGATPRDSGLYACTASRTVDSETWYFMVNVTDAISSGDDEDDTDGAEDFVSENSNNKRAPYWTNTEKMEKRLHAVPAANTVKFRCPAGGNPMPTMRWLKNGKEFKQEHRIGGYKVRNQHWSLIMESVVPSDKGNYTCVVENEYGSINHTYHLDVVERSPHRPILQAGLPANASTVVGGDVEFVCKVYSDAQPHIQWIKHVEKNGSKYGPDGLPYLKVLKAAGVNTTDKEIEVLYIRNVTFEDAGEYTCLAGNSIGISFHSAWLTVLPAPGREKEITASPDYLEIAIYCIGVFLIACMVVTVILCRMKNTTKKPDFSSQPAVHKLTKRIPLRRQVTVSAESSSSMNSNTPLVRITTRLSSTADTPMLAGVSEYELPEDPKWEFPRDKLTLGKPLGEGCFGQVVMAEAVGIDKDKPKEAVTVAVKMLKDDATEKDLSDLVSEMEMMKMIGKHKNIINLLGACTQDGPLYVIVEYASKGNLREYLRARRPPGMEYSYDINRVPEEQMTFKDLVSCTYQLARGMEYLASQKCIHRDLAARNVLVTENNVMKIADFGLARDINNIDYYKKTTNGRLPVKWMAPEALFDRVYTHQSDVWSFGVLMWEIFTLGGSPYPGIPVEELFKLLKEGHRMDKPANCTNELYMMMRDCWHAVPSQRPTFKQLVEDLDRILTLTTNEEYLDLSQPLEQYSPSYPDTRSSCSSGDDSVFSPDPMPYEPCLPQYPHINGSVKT
Chain of Fibroblast growth factor receptor 4 (Homo sapiens) (P22455 22-802 limits assumed): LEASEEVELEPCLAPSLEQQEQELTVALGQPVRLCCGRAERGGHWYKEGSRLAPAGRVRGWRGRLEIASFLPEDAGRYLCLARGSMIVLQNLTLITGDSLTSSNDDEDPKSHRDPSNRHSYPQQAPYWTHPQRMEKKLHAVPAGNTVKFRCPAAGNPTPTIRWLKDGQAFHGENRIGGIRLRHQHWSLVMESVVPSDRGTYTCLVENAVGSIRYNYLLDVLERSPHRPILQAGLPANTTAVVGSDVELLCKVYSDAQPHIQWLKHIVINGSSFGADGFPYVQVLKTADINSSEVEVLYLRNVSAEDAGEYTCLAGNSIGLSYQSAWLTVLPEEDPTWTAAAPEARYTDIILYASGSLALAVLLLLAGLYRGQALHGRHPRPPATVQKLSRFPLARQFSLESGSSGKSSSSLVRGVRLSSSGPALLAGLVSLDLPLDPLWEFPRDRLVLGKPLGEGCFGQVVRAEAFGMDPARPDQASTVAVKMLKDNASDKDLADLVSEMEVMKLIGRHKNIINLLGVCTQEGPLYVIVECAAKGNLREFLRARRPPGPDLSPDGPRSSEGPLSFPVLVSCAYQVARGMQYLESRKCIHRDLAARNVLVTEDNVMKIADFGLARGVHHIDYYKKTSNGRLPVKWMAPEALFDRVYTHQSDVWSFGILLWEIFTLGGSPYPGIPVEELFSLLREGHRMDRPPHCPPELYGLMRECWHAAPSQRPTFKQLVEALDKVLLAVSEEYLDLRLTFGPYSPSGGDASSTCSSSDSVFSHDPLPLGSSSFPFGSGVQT
Chain of Tyrosine-protein kinase Fer (Homo sapiens) (P16591 whole entry, looked up): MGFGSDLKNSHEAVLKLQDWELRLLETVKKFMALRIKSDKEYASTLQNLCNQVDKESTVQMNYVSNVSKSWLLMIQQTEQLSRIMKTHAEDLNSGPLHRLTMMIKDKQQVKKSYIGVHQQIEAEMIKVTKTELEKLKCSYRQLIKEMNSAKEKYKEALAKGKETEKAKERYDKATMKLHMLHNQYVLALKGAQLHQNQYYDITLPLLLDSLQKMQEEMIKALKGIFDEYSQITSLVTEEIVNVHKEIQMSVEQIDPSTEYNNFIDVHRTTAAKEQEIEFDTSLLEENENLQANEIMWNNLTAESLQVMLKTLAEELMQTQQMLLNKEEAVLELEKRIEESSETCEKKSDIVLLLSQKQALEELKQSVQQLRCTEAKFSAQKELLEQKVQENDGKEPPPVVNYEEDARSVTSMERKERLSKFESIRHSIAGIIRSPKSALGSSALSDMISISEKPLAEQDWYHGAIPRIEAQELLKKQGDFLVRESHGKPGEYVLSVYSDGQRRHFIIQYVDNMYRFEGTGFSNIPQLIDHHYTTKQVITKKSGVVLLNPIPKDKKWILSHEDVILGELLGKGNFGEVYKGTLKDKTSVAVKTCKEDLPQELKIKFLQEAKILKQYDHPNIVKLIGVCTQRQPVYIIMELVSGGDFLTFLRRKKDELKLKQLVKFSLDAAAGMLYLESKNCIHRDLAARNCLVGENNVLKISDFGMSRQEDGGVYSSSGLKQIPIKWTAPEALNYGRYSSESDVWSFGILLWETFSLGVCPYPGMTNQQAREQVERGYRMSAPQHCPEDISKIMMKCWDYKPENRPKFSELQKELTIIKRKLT

Structure (SMILES) | residual activity [1] | residual activity [2] | residual activity [3] | residual activity [4] | residual activity [5] | residual activity [6] | residual activity [7] | residual activity [8] | residual activity [9] | residual activity [10] | residual activity [11] | residual activity [12] | residual activity [13] | residual activity [14] | residual activity [15] | residual activity [16] | residual activity [17] | residual activity [18] | residual activity [19] | residual activity [20]
CCOC(=O)c1c(C)[nH]c(/C=C2\C(=O)Nc3ccccc32)c1C | 89% | 98% | 80% | 83% | 85% | 119% | 80% | 87% | 74% | 38% | 15% | 6% | 9% | 1% |  |  |  |  |  | 
c1ccc(-c2cnc(Nc3ccc(OCCN4CCCC4)cc3)s2)cc1 | 46% | 59% | 8% | 80% | 28% | 123% | 59% | 63% | 11% | 4% | 0% | 4% | 0% | 2% | 111% |  |  |  |  | 
CC(C)N(CCC(=O)c1ccc2ccccc2c1)Cc1ccccc1 | 85% | 125% |  |  |  |  |  |  |  |  |  |  | 82% |  |  | 87% |  |  |  | 
CC(C)c1nn(-c2c(Cl)cccc2Cl)c2nc(Cc3ccc(OCCO)cc3)[nH]c(=O)c12 | 66% | 70% | 27% | 108% | 86% | 109% | 97% |  | 95% | 90% | 82% | 81% | 81% | 84% | 100% | 95% | 104% | 99% |  | 
O=c1cc(N2CCNCC2)oc2c(-c3ccccc3)cccc12 | 88% | 105% | 84% |  |  |  | 89% |  | 90% | 88% | 95% | 78% | 81% | 96% |  | 95% |  |  | 67% | 
O=S(=O)(NCCNC/C=C/c1ccc(Br)cc1)c1cccc2cnccc12 | 30% |  | 35% |  |  | 75% | 27% |  | 59% |  | 35% |  | 46% | 81% |  | 71% |  | 80% |  | 
CCCCc1c(-c2ccc(OC)cc2)[nH]c2nccnc12 | 49% | 46% | 46% | 88% | 60% | 34% | 51% | 61% | 78% | 44% | 32% | 27% | 30% | 6% | 84% | 91% |  | 114% | 91% | 109%
CCN(CC)CCNC(=O)c1c(C)[nH]c(/C=C2\C(=O)Nc3ccc(Cl)cc32)c1C | 4% | 7% | 1% | 14% | 3% | 14% | 2% | 8% | 2% | 5% | 0% | 1% | -1% | 0% | 79% | 14% | 8% | 1% |  | 
O=C1C(Cl)=C(N2C(=O)CCC2=O)C(=O)c2ccccc21 | 90% | 118% | 94% | 100% | 89% | 83% | 97% | 94% | 96% | 96% | 84% | 90% | 87% | 91% | 87% | 91% |  |  | 91% | 98%
Oc1cccc(-c2nc(N3CCOCC3)c3oc4ncccc4c3n2)c1 | 50% | 97% | 78% | 122% | 123% | 137% |  | 118% | 97% | 91% | 80% | 89% | 72% |  | 119% | 99% |  |  | 99% | 
CC(C)(C)n1nc(Cc2cccc3ccccc23)c2c(N)ncnc21 | 81% | 28% | 2% | 62% | 18% | 95% | 27% | 35% | 4% | 62% | 14% | 102% | 75% | 42% | 104% | 39% |  |  | 72% | 115%
COc1cc2nccc(Oc3ccc(NC(=S)NC(=O)c4ccccc4C)cc3)c2cc1OC | 66% | 49% | 8% | 84% | 40% | 79% | 36% | 14% | 3% | 5% | 0% | 75% | 31% | 1% | 70% | 34% | 90% | 58% | 78% | 
O=C(c1cc2cc(O)ccc2[nH]1)c1cc2cc(O)ccc2[nH]1 | 65% | 40% | 5% | 83% | 24% |  | 28% | 5% | 2% | 20% | 2% | 0% | 0% | 4% |  | 55% | 70% | 20% |  | 
Nc1ncnc2c1c(-c1ccc(Oc3ccccc3)cc1)cn2C1CCCC1 | 46% | 13% | -1% | 37% | 3% | 112% | 52% | 2% | 0% | 15% | 0% | 19% | 0% | 1% | 100% | 45% | 41% | 7% | 46% | 100%
Cn1c2ccccc2c2c3c(c4c5ccccc5n(CCC#N)c4c21)CNC3=O | 17% | 7% | 6% | 53% | 46% |  |  | 41% | 47% | 4% | 4% | 0% | 0% | 2% | 4% | 4% |  |  |  | 111%
O=C1NC(=O)c2c1c1c3ccccc3[nH]c1n1cncc21 | 25% | 41% | 9% | 72% | 32% | 79% | 56% | 75% | 45% | 16% | 3% | 18% | 5% | 0% |  |  | 76% | 41% | 80% | 102%

Structure (SMILES) | residual activity [1] | residual activity [2] | residual activity [3] | residual activity [4] | residual activity [5] | residual activity [6] | residual activity [7] | residual activity [8] | residual activity [9] | residual activity [10] | residual activity [11] | residual activity [12] | residual activity [13] | residual activity [14] | residual activity [15] | residual activity [16] | residual activity [17] | residual activity [18] | residual activity [19] | residual activity [20]
O=C(Nc1ccc(Cl)cc1)c1ccccc1NCc1ccncc1 | 73% | 75% | 10% |  |  |  |  |  |  | 0% | 2% |  | 65% | 0% | 131% | 101% |  | 73% | 78% | 
Cn1sc(=O)n(Cc2ccccc2)c1=O | 61% | 92% | 86% |  |  | 93% | 85% | 90% | 95% | 85% | 73% | 86% | 81% | 85% | 90% | 91% | 135% | 126% |  | 
CCCCc1c(-c2ccc(O)cc2)[nH]c2nccnc12 | 19% | 41% | 11% | 85% | 59% | 35% | 12% | 57% | 36% | 43% | 11% | 29% | 6% | 6% | 86% | 81% |  |  | 99% | 127%
NC(=O)Nc1sc(-c2ccc(F)cc2)cc1C(N)=O | 9% | 29% | 5% | 50% | 10% | 78% | 24% | 28% | 4% | 17% | 2% | 22% | 3% | 4% | 83% | 50% | 81% | 15% | 91% | 106%
O=C1NC(=O)C(c2c[nH]c3ccccc23)=C1c1c[nH]c2ccccc12 | 44% | 9% | 1% | 37% | 9% |  | 48% | 98% | 60% | 4% | 1% | 19% | 1% | 2% |  | 52% | 27% | 4% | 71% | 
O=C1NC(=O)C(c2cn(CCCn3ccnc3)c3ccccc23)=C1Nc1ccccc1 | 71% | 77% | 17% | 113% | 57% |  |  |  | 59% | 51% | 11% | 14% | 0% | 58% | 102% | 52% |  |  |  | 
O=C(c1ccccc1)c1ccc(N2CCOCC2)cc1O | 85% | 98% | 73% |  |  | 116% | 93% |  |  | 100% | 93% | 83% | 53% | 87% | 125% | 97% |  |  | 95% | 116%
O=c1cc(N2CCOCC2)oc2c1ccc1ccccc12 | 92% | 109% | 71% | 111% | 101% |  | 98% | 107% | 94% | 98% | 95% | 101% | 97% | 94% |  | 96% |  |  |  | 
Cc1cc(C)c(/C=C2\C(=O)Nc3ccccc32)[nH]1 | 9% | 65% | 13% |  |  |  |  | 53% | 30% | 3% | 0% | 1% | 0% | 1% | 100% | 55% | 80% | 68% |  | 124%
O=C1Nc2ccc(Cl)cc2/C1=C/c1cc(Cl)c(O)c(Cl)c1 | 58% | 93% | 53% | 80% | 39% |  |  | 96% | 42% | 55% | 1% | 21% | 1% | 3% |  |  | 96% | 62% |  | 
Nc1nccc(-c2c(-c3ccc(F)cc3)ncn2C2CCNCC2)n1 | 71% | 119% | 27% | 113% | 67% |  |  |  | 25% |  |  |  |  | 69% |  |  | 120% | 83% |  | 
NCCNc1ncc(C(N)=O)c(Nc2cccc(C(F)(F)F)c2)n1 | 7% | 113% | 68% | 100% | 80% | 32% | 3% | 30% | 6% |  |  | 50% | 5% |  | 102% | 47% |  |  |  | 
NC(=O)c1cccc(-c2cc(Nc3ccc(OC(F)(F)F)cc3)ncn2)c1 | 95% | 96% | 92% |  |  | 125% | 99% |  |  |  |  | 97% | 93% | 90% |  |  |  |  |  | 
CN(C)S(=O)(=O)c1ccc2c(c1)/C(=C/c1cc3c([nH]1)CCCC3)C(=O)N2 | 8% | 36% | 54% | 51% | 30% | 82% | 61% | 21% | 9% | 67% | 56% | 27% | 41% | 33% | 59% | 68% |  | 90% | 87% | 84%
O=C1Cc2c([nH]c3ccc(Br)cc23)-c2ccccc2N1 | 28% | 87% | 32% |  |  | 63% | 38% |  |  | 77% | 39% | 65% | 34% | 56% |  |  | 127% | 87% | 96% | 
Nc1ncnc2c1cnn2-c1ccccc1 | 95% | 127% | 94% | 96% | 83% |  |  |  | 85% | 96% | 88% | 95% | 55% | 99% |  |  | 76% | 83% | 97% | 
